In PubChem BioAssay (NCATS):
Inconclusive results are not listed. A call without a number means that no potency is given here. Calls of active or inactive are those of the source. Calls follow the shape of the dose curve; as a rule, active = well fitted inhibition curve with a large enough effect; inconclusive = small, poorly fitted or top-dose-only effect; inactive = no such curve, though single readings can be large or run the other way.
Potency is read from the fitted curve at half-maximal effect.

Each compound was assayed against Cytochrome P450 3A7 (Homo sapiens) (UniProt P24462) (assay: Cytochrome P450 family 3 subfamily A member 7 (CYP3A7) small molecule antagonists: luciferase biochemical qHTS assay (AID 1963596; also: nearly all actives have a fitted effect of over 40% in size)). Conditions: P450-Glo CYP3A7 enzyme luminescence, 1 h; series mostly up to 57.4 µM.
Chain of Cytochrome P450 3A7 (Homo sapiens) (P24462 whole entry, looked up): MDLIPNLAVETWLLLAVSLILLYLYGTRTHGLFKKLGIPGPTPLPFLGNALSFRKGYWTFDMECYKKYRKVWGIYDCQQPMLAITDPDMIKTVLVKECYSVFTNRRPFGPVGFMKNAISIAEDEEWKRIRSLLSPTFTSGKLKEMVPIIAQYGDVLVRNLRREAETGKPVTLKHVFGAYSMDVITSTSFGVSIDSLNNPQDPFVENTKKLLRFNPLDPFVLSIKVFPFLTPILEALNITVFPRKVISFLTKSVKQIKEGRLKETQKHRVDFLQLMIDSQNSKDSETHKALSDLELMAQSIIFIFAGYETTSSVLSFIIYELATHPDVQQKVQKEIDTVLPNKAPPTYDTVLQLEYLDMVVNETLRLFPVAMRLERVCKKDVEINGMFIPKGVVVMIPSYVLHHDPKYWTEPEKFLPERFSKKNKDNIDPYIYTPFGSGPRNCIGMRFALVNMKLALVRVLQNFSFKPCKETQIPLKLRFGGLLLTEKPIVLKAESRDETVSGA
Excerpt: National Center for Advancing Translational Sciences [NCATS] Assay Overview: Cytochrome P450 (CYP) enzymes are membrane-bound hemeproteins that play a key role in metabolism of drugs and xenobiotics. The CYP3A subfamily is the most abundant, representing 30% of the total adult hepatic CYP content, whereas CYP3A7 is found predominantly in human fetal liver and accounts up to 50% of the total fetal hepatic CYP content. Testing the effect of chemicals on CYP isozymes is useful to minimize the adverse drug reactions and toxicities in the drug development process. Chemicals were tested for their effect on CYP enzyme activities by using P450-Glo (TM) screening systems (Promega Corporation, Madison, WI). These systems provide a luminescent method containing proluciferin substrates and are converted to luciferin products by CYP isozymes. The luciferin products formed are detected with a luciferin detection reagent, and the amount of light produced is proportional to CYP activity. P450-Glo (TM) CYP3A7 screening system (Catalog. No. V8812) was used to detect the compounds that interfere with CYP3A7 activity. The positive control compound used for CYP3A7 assay is ketoconazole (Sigma-Aldrich, St. Louis, MO).
Assay Protocol Summary: Two ul of enzyme-substrate mix was dispensed into medium binding white/solid 1536-well plates (Greiner Bio-One North America Inc., Monroe, NC) using a Flying Reagent Dispenser (FRD, Aurora Discovery, San Diego, CA). Compounds dissolved in DMSO, and positive control (ketoconazole) were transferred to the assay plates at 23 nl using a Pintool station (Wako, San Diego, CA). The assay plates were incubated at room temperature for 10 min. Then 2 ul of NADPH regeneration solution was added to each well of the assay plates using an FRD and incubated at room temperature for 1 h. The reaction was stopped by adding 4 ul of detection reagent using an FRD and after 20 min incubation at room temperature the luminescence signal was measured using a ViewLux plate reader (Perkin Elmer, Shelton, CT). Data were expressed as relative luminescence units.
`O=[N+]([O-])/N=C1\NCCN1Cc1ccc(Cl)nc1` was tested, and the Potency was “inactive”. `CC(=O)N(C)c1cccc(-c2ccnc3c(C(=O)c4cccs4)cnn23)c1` was tested, and the Potency was “inactive”. With `CCN[C@@H](C)Cc1cccc(C(F)(F)F)c1` the Potency was “inactive”. With `CC(=O)[O][Hg][c]1ccccc1` the Potency was 977 nM (active). In the case of `CC(=O)NCCCOc1ccc(C(=O)N2CCC(N3C(=O)CCc4ccccc43)CC2)cc1`, the Potency is reported as “inactive”. For `CC(Cc1ccccc1)NC=O` (stereo not given), the Potency was “inactive”. In the case of `OC(O)C(Cl)(Cl)Cl`, the Potency is reported as “inactive”. With `N#Cc1ccc([C@H]2CCCC[C@H]2O)cc1C(F)(F)F` the Potency was “inactive”. `CCCC[N+]1(C)[C@@H]2CC(OC(=O)[C@H](CO)c3ccccc3)C[C@H]1[C@@H]1O[C@@H]12` (stereo not given in full) was tested, and the Potency was “inactive”. In the case of `CN(C)CCc1ccc(O)cc1`, the Potency is reported as “inactive”. `CN1C(=O)CN=C(c2ccccc2)c2cc([N+](=O)[O-])ccc21` was tested, and the Potency was “inactive”. `c1cncc(OC[C@@H]2CCN2)c1` was tested, and the Potency was “inactive”. With `Oc1ccc(Cl)cc1` the Potency was “inactive”. In the case of `CNC(=O)NC(O)C(Cl)(Cl)Cl` (stereo not given), the Potency is reported as “inactive”. In the case of `C1CN2CCC1CC2`, the Potency is reported as “inactive”. For `CCCCCn1cc(C(=O)c2cccc3ccccc23)c2ccccc21`, the Potency was “inactive”. For `COC1CC(=C(c2cccs2)c2cccs2)C[N+](C)(C)C1` (stereo not given), the Potency was “inactive”. `O=C1c2ccccc2C(=O)c2ccccc21` was tested, and the Potency was “inactive”. With `O=[N+]([O-])c1ccc([As](=O)(O)O)cc1` the Potency was “inactive”. `Oc1c(Br)cc(Br)cc1Br` was tested, and the Potency was “inactive”. `C[C@@H]1O[C@@H](O[C@H]2C[C@@H](O)[C@]3(CO)[C@H]4[C@H](O)C[C@]5(C)[C@@H](C6=CC(=O)OC6)CC[C@]5(O)[C@@H]4CC[C@]3(O)C2)[C@H](O)[C@H](O)[C@H]1O` was tested, and the Potency was “inactive”. For `CCN(C(C)=O)c1cccc(-c2ccnc3c(C#N)cnn23)c1`, the Potency was “inactive”. `CC(=O)OC1C[C@H](O[C@@H]2C(O)C[C@H](O[C@@H]3C(O)C[C@@H](OC4CC[C@]5(C)C(CCC6C5CC(O)[C@@]5(C)C(C7=CC(=O)OC7)CC[C@@]65O)C4)OC3C)OC2C)O[C@H](C)[C@H]1O[C@H]1OC(CO)C(O)C(O)C1O` (stereo not given in full) was tested, and the Potency was “inactive”. For `CN1C(=O)CCS(=O)(=O)C1c1ccc(Cl)cc1` (stereo not given), the Potency was “inactive”. With `Oc1ccc2c3c1O[C@H]1[C@@H](O)C=C[C@H]4[C@@H](C2)NCC[C@@]341` the Potency was “inactive”. `O=C(O)CCCCCCNC1c2ccccc2CCc2ccccc21` was tested, and the Potency was “inactive”. For `CCN(CC)C(C)C(=O)c1ccccc1` (stereo not given), the Potency was “inactive”. With `CCOc1cc(C=O)ccc1O` the Potency was “inactive”. In the case of `CN=C(NS(=O)(=O)c1ccc(Cl)cc1)N1C[C@H](c2ccccc2)C(c2ccc(Cl)cc2)=N1`, the Potency is reported as “inactive”. With `CCC1(CC)C(=O)NC(=O)NC1=O` the Potency was “inactive”. For `Clc1ccccc1N1CCNCC1`, the Potency was “inactive”. `CC(C)[C@@H](CN1CC[C@@](C)(c2cccc(O)c2)[C@@H](C)C1)NC(=O)[C@H]1Cc2ccc(O)cc2CN1` was tested, and the Potency was “inactive”. With `C[C@@H]1CN(C2CCC(C#N)(c3ccc(F)cc3)CC2)CC[C@]1(C(=O)O)c1ccccc1` (stereo not given in full) the Potency was “inactive”. In the case of `O=c1n(Cl)c(=O)n(Cl)c(=O)n1Cl`, the Potency is reported as “inactive”. With `CCN(CC)CCOC(=O)C(O)(c1ccccc1)c1ccccc1` the Potency was “inactive”. In the case of `CN1CC[C@]23c4c5ccc(O)c4O[C@H]2[C@@H](O)CC[C@H]3[C@H]1C5`, the Potency is reported as “inactive”. `CCc1ccc(C2CCNCC2)cc1` was tested, and the Potency was “inactive”. `CN1C(=O)C(Cc2ccc3ccccc3c2)N=C(c2ccc(O)cc2)c2cc(Cl)ccc21` (stereo not given) was tested, and the Potency was “inactive”. In the case of `CN(C)[C@@H]1C(=O)C(C(N)=O)=C(O)[C@@]2(O)C(=O)C3=C(O)c4c(O)cccc4[C@@](C)(O)[C@H]3[C@H](O)[C@@H]12`, the Potency is reported as “inactive”. For `CCCCn1cc(C(=O)c2cccc3ccccc23)c2ccccc21`, the Potency was “inactive”.
